Targets with a hit are over-represented here; the source holds about 7,900 in all. About 0.6% of all pairs of compound and target were hits.
Key:
Assay in all cases: log2 fold change, soluble protein after heating vs DMSO (PISA); higher = thermal stabilisation; K562 cells, 10 uM, 30 min; active = over 0.2 and 3.5 SD of the protein, either way, in both replicates (recomputed)
saracatinib = compound: CN1CCN(CCOc2cc(OC3CCOCC3)c3c(Nc4c(Cl)ccc5c4OCO5)ncnc3c2)CC1 [saracatinib]
Summary of the method: (§1)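 K562 cells at 2×10^6 cells/mL were given 10 μM compound for 30 min. Aliquots then went through 3 min of heating across 48°C-58°C, were pooled, and were extracted in PBS with 0.5% NP-40 at 4°C, and the supernatant after 21,000xg for 90 min was quantified by TMTpro 16plex LC-MS/MS with channel sums equalised. Thermal stability relative to control samples, from duplicates, is given as log2 fold change.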

sotrastaurin = compound: CN1CCN(c2nc(C3=C(c4c[nH]c5ccccc45)C(=O)NC3=O)c3ccccc3n2)CC1 [sotrastaurin]
Summary of the method: as §1

alvocidib = compound: CN1CC[C@H](c2c(O)cc(O)c3c(=O)cc(-c4ccccc4Cl)oc23)[C@H](O)C1 [alvocidib]
Summary of the method: as §1

Tubastatin A = compound: CN1CCc2c(c3ccccc3n2Cc2ccc(C(=O)NO)cc2)C1 [Tubastatin A]
Summary of the method: as §1

[1] = compound: CNC(=O)C1=CC=CC=C1NC2=NC(=NC=C2Cl)NC3=C(C=C(C=C3)N4CCOCC4)OC
Summary of the method: as §1

defactinib = compound: CNC(=O)c1ccc(Nc2ncc(C(F)(F)F)c(NCc3nccnc3N(C)S(C)(=O)=O)n2)cc1 [defactinib]
Summary of the method: as §1

rucaparib = compound: CNCc1ccc(-c2[nH]c3cc(F)cc4c3c2CCNC4=O)cc1 [rucaparib]
Summary of the method: as §1

[2] = compound: CNc1nc(-c2ccc3c(N)n[nH]c3c2)cc(N2C[C@@H](C(=O)NC3CCCCC3)CC[C@H]2C)n1
Summary of the method: as §1

encorafenib = compound: COC(=O)N[C@@H](C)CNc1nccc(-c2cn(C(C)C)nc2-c2cc(Cl)cc(NS(C)(=O)=O)c2F)n1 [encorafenib]
Summary of the method: as §1

[3] = compound: COC(=O)[C@H](CCSC)NC(=O)C1=C(C=C(C=C1)NC[C@H](CS)N)C2=CC=CC=C2
Summary of the method: as §1

Measured: log2 fold change

CHD3 isoform 3 (UniProt Q12873)
inactive: saracatinib -0.067 | sotrastaurin -0.312 | alvocidib -0.12 | Tubastatin A 0.096 | [1] -0.029 | defactinib -0.253 | rucaparib 0.134 | [2] -0.024 | encorafenib 0.136 | [3] -0.087

CDK5RAP3 isoform 4 (UniProt Q96JB5)
inactive: saracatinib -0.009 | sotrastaurin -0.099 | alvocidib -0.066 | Tubastatin A 0.024 | [1] 0.035 | defactinib -0.045 | rucaparib -0.029 | [2] 0.002 | encorafenib 0.033 | [3] -0.043

C19orf53 (UniProt Q9UNZ5)
inactive: saracatinib -0.069 | sotrastaurin -0.03 | alvocidib 0.33 | Tubastatin A 0.129 | [1] 0.155 | defactinib 0.296 | rucaparib 0.257 | [2] 0.053 | encorafenib 0.136 | [3] 0.036

CIT isoform 4 (UniProt O14578)
Sequence of UniProt O14578 (O14578 whole entry, looked up): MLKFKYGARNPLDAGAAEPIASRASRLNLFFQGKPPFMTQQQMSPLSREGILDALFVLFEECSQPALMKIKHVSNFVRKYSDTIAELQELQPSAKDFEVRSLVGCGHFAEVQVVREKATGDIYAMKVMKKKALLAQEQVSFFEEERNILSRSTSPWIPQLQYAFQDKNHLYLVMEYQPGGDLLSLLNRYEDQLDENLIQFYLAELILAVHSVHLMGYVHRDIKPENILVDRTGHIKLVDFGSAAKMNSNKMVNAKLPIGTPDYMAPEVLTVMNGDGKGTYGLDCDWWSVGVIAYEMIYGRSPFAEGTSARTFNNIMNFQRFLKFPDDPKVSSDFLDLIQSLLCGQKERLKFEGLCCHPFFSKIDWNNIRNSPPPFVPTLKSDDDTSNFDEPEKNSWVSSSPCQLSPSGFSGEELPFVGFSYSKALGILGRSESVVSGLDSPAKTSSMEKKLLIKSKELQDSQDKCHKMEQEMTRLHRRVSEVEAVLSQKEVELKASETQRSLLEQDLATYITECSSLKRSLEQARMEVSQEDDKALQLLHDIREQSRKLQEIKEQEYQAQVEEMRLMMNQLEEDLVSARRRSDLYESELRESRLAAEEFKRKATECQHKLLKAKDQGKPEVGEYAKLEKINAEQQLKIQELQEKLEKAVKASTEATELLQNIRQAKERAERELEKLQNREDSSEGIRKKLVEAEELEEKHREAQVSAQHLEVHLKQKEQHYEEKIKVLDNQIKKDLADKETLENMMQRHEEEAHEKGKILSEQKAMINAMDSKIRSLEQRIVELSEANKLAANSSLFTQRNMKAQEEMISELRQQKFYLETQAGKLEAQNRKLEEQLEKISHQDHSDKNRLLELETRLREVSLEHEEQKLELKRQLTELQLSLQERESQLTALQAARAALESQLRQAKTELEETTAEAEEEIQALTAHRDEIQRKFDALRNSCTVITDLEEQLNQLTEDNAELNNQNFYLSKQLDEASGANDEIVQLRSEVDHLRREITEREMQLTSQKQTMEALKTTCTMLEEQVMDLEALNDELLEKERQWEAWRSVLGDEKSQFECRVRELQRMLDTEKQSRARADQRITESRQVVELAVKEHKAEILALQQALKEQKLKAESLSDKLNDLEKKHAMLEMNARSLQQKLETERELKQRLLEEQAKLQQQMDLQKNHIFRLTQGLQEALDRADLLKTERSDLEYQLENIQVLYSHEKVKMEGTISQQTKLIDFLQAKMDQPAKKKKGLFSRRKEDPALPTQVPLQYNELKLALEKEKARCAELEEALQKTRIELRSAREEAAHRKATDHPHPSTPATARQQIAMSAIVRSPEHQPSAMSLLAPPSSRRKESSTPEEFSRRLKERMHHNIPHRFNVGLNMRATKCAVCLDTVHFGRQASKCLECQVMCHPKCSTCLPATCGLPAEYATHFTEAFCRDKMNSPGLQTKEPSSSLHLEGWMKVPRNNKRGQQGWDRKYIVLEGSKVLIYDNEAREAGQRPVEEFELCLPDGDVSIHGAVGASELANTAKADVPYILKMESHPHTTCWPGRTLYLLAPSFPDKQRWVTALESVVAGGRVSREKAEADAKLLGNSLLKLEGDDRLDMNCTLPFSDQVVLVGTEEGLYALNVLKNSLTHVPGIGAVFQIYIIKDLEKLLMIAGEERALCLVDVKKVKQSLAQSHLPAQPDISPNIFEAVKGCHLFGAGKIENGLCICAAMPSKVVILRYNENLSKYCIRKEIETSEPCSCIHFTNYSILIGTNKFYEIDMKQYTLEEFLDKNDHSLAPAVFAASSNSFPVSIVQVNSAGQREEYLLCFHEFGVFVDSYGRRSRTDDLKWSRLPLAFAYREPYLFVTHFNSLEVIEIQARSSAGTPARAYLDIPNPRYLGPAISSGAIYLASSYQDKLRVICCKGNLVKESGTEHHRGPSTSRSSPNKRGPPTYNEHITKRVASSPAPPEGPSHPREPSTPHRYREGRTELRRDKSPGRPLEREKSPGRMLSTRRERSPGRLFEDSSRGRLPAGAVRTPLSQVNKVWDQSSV
inactive: saracatinib -0.044 | sotrastaurin -0.033 | alvocidib 0.001 | Tubastatin A 0.074 | [1] 0.054 | defactinib -0.034 | rucaparib -0.202 | [2] -0.055 | encorafenib -0.025 | [3] -0.001

CCZ1 (UniProt P86791)
inactive: saracatinib 0.079 | sotrastaurin -0.003 | alvocidib -0.052 | Tubastatin A -0.016 | [1] 0.012 | defactinib -0.018 | rucaparib -0.006 | [2] -0.025 | encorafenib -0.01 | [3] -0.019

CDK8 (UniProt P49336)
inactive: saracatinib -0.006 | sotrastaurin 0.074 | Tubastatin A -0.1 | [1] 0.053 | defactinib -0.059 | rucaparib 0.192 | [2] 0.018 | encorafenib -0.002 | [3] 0.064
active: alvocidib 0.66

CSK (UniProt P41240)
inactive: saracatinib -0.01 | sotrastaurin -0.069 | alvocidib -0.102 | Tubastatin A 0.048 | [1] 0.097 | defactinib -0.105 | rucaparib -0.008 | [2] 0.007 | encorafenib 0.013 | [3] -0.048

CETN2 (UniProt P41208)
Sequence of UniProt P41208 (P41208 whole entry, looked up): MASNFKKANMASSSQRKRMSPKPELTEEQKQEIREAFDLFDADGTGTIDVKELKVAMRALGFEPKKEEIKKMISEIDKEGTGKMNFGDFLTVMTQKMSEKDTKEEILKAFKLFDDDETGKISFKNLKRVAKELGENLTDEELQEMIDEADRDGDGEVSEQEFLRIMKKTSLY
inactive: saracatinib 0.095 | sotrastaurin 0.077 | alvocidib -0.013 | Tubastatin A -0.128 | [1] -0.03 | defactinib -0.054 | rucaparib 0.031 | [2] 0.058 | encorafenib -0.079 | [3] 0.06

CHMP4C (UniProt Q96CF2)
inactive: saracatinib 0 | sotrastaurin 0.042 | alvocidib 0.02 | Tubastatin A -0.009 | [1] -0.173 | defactinib -0.047 | rucaparib -0.032 | [2] -0.138 | encorafenib -0.097 | [3] 0.007

CDK19 (UniProt Q9BWU1)
active: alvocidib 0.585
inactive: saracatinib 0.006 | sotrastaurin 0.035 | Tubastatin A -0.104 | [1] -0.209 | defactinib 0.046 | rucaparib 0.345 | [2] 0.03 | encorafenib -0.086 | [3] -0.005

C16orf58 (UniProt Q96GQ5)
inactive: saracatinib 0.042 | sotrastaurin 0.04 | alvocidib -0.032 | Tubastatin A -0.003 | [1] -0.005 | defactinib -0.031 | rucaparib -0.012 | [2] -0.063 | encorafenib 0.051 | [3] -0.02

CNOT1 (UniProt A5YKK6)
inactive: saracatinib -0.025 | sotrastaurin -0.087 | alvocidib -0.051 | Tubastatin A -0.003 | [1] 0.03 | defactinib -0.057 | rucaparib 0.077 | [2] 0.024 | encorafenib 0.074 | [3] -0.031

CDK11B (UniProt P21127)
Sequence of UniProt P21127 (P21127 whole entry, looked up): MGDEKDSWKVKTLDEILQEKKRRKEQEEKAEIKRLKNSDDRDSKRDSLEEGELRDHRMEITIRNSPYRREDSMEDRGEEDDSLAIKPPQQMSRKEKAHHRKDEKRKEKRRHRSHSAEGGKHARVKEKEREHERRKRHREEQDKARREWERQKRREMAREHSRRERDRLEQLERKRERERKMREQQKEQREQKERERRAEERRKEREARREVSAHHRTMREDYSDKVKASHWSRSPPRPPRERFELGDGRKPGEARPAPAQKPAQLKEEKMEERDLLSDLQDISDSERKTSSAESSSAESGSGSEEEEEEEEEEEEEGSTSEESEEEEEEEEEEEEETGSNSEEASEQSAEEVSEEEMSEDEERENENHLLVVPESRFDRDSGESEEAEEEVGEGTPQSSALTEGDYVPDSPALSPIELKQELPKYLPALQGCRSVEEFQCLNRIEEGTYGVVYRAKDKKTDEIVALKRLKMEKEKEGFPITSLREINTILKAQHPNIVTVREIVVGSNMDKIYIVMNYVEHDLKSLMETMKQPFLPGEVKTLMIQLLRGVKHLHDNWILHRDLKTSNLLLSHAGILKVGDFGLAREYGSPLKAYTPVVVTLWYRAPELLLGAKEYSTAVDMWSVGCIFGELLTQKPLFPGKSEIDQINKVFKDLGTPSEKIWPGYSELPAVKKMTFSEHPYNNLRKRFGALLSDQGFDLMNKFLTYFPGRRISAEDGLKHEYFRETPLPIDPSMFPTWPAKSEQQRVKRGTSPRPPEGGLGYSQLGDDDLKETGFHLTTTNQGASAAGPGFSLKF
inactive: saracatinib -0.039 | sotrastaurin 0.035 | alvocidib 0.157 | Tubastatin A 0.137 | [1] -0.098 | defactinib -0.162 | rucaparib -0.323 | [2] -0.052 | encorafenib 0.077 | [3] -0.039

CPSF7 isoform 3 (UniProt Q8N684)
inactive: saracatinib 0.006 | sotrastaurin 0.026 | alvocidib -0.018 | Tubastatin A 0.032 | [1] -0.071 | defactinib 0.014 | rucaparib 0.033 | [2] -0.014 | encorafenib -0.014 | [3] -0.044

CHCHD1 (UniProt Q96BP2)
inactive: saracatinib -0.069 | sotrastaurin 0.059 | alvocidib 0.009 | Tubastatin A -0.025 | [1] 0.132 | defactinib 0.017 | rucaparib 0.114 | [2] 0.04 | encorafenib -0.037 | [3] -0.024

CD63 (UniProt P08962)
inactive: saracatinib 0.021 | sotrastaurin 0.017 | alvocidib 0.01 | Tubastatin A -0.005 | [1] 0 | defactinib -0.006 | rucaparib -0.018 | [2] -0.01 | encorafenib 0.049 | [3] 0.015

CPSF6 isoform 2 (UniProt Q16630)
inactive: saracatinib -0.014 | sotrastaurin 0.031 | alvocidib -0.128 | Tubastatin A 0.015 | [1] -0.217 | defactinib -0.009 | rucaparib 0.016 | [2] 0.008 | encorafenib -0.043 | [3] 0.007

CAMKK2 (UniProt Q96RR4)
inactive: saracatinib 0.03 | sotrastaurin -0.042 | alvocidib 0.048 | Tubastatin A 0.105 | [1] 0.36 | defactinib -0.104 | rucaparib -0.084 | [2] -0.101 | encorafenib 0.057 | [3] 0.057

CCAR1 (UniProt Q8IX12)
Sequence of UniProt Q8IX12 (Q8IX12 whole entry, looked up): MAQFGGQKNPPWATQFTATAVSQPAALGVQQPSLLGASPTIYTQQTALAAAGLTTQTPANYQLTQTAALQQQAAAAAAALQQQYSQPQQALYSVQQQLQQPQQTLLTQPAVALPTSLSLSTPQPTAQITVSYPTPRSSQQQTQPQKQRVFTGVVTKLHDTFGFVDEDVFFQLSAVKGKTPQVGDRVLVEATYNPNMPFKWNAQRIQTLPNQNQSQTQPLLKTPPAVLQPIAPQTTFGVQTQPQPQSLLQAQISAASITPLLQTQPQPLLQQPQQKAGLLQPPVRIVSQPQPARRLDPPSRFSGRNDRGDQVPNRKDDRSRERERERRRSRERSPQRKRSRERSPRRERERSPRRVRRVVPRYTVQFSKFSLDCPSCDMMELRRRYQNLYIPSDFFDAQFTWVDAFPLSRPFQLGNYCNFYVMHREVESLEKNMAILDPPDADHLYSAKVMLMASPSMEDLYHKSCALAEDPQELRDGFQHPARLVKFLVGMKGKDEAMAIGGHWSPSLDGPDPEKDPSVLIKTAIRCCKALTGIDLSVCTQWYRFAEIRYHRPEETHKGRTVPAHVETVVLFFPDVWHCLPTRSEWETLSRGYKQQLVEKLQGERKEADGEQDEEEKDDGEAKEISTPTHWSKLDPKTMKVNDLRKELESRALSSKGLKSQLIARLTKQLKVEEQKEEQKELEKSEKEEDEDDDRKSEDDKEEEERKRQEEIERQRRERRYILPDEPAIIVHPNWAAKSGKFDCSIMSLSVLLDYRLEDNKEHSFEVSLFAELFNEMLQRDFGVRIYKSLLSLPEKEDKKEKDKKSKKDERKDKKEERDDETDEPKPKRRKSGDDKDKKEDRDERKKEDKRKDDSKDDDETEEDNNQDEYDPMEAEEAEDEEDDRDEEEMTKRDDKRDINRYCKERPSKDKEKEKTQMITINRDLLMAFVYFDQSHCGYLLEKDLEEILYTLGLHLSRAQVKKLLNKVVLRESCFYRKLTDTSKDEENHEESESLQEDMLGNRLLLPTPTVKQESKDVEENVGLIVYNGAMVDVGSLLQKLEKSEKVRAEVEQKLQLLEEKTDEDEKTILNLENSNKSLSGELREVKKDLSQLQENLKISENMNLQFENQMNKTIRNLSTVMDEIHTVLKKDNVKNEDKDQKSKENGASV
inactive: saracatinib -0.038 | sotrastaurin -0.027 | alvocidib -0.17 | Tubastatin A -0.001 | [1] -0.039 | defactinib -0.021 | rucaparib 0.026 | [2] 0.086 | encorafenib -0.005 | [3] -0.033

CRKL (UniProt P46109)
inactive: sotrastaurin 0.003 | alvocidib -0.044 | Tubastatin A 0.003 | [1] -0.01 | defactinib -0.052 | rucaparib -0.001 | [2] 0 | encorafenib 0.016 | [3] 0.008
active: saracatinib -1.42

CDK5 (UniProt Q00535)
inactive: saracatinib -0.008 | sotrastaurin 0.094 | alvocidib 0.142 | Tubastatin A -0.013 | [1] 0.029 | defactinib 0.143 | rucaparib 0.05 | [2] 0.006 | encorafenib 0.049 | [3] -0.042

CDC42EP1 (UniProt Q00587)
inactive: saracatinib -0.017 | sotrastaurin 0.025 | alvocidib -0.146 | Tubastatin A 0.001 | [1] -0.303 | defactinib -0.144 | rucaparib -0.002 | [2] 0.016 | encorafenib -0.017 | [3] 0.007

CNDP2 (UniProt Q96KP4)
inactive: saracatinib -0.016 | sotrastaurin -0.003 | alvocidib -0.062 | [1] -0.014 | defactinib -0.006 | rucaparib -0.041 | [2] 0.028 | encorafenib 0.001 | [3] 0.124
active: Tubastatin A -0.226

CASTOR2 (UniProt A6NHX0)
inactive: saracatinib 0.042 | sotrastaurin 0.039 | alvocidib 0.027 | Tubastatin A 0.036 | [1] -0.082 | defactinib -0.092 | rucaparib -0.048 | [2] 0.032 | encorafenib 0.04 | [3] 0

CRLF3 (UniProt Q8IUI8)
inactive: saracatinib -0.209 | sotrastaurin -0.124 | alvocidib -0.161 | Tubastatin A 0.054 | [1] 0.051 | defactinib -0.076 | rucaparib 0.026 | [2] 0.036 | encorafenib 0.074 | [3] -0.013

COCH (UniProt O43405)
inactive: saracatinib 0.126 | sotrastaurin 0.01 | alvocidib 0.029 | Tubastatin A -0.036 | [1] 0.031 | defactinib 0.1 | rucaparib 0.011 | [2] -0.139 | encorafenib -0.074 | [3] 0.05

CHCHD4 isoform 2 (UniProt Q8N4Q1)
inactive: saracatinib 0.277 | sotrastaurin 0.003 | alvocidib -0.14 | Tubastatin A 0.061 | [1] 0.199 | defactinib -0.049 | rucaparib -0.007 | [2] 0.202 | encorafenib -0.046 | [3] -0.034

CFAP36 isoform 2 (UniProt Q96G28)
inactive: saracatinib -0.01 | sotrastaurin -0.023 | alvocidib -0.132 | Tubastatin A 0.116 | [1] 0.1 | defactinib 0.13 | rucaparib 0.064 | [2] -0.058 | encorafenib 0.053 | [3] 0.05

CHERP (UniProt Q8IWX8)
Sequence of UniProt Q8IWX8 (Q8IWX8 whole entry, looked up): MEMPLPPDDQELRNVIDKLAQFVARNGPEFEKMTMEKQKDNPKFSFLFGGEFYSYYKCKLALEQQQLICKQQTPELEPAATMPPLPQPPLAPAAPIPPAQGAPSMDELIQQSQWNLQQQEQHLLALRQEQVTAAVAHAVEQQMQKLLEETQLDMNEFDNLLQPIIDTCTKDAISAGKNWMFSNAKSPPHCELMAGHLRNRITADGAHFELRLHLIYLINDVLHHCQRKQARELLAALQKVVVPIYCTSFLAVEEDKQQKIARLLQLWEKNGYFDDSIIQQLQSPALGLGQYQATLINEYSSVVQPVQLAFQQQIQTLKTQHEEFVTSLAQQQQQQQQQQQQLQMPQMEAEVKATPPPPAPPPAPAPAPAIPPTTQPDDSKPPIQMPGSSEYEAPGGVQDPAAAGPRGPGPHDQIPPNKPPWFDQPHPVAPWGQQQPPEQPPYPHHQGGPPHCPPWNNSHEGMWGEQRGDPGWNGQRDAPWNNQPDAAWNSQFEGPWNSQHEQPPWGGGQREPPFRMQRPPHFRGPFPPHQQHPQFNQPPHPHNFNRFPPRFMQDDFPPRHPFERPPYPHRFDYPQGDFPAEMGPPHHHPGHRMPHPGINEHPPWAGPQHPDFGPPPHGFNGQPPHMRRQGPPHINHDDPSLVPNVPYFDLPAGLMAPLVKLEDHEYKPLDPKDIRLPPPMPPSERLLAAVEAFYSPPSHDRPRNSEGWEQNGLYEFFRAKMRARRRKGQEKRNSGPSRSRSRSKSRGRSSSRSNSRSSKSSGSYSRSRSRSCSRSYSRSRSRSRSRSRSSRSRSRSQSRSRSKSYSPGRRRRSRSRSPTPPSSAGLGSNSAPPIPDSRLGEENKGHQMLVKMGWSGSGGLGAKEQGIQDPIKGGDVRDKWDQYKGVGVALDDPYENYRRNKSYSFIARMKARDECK
inactive: saracatinib 0.045 | sotrastaurin -0.167 | alvocidib -0.143 | Tubastatin A 0.119 | [1] -0.006 | defactinib -0.29 | rucaparib 0.022 | [2] -0.046 | encorafenib 0.058 | [3] 0.002

CSNK2A2 (UniProt P19784)
inactive: saracatinib 0.029 | sotrastaurin 0.024 | alvocidib -0.041 | Tubastatin A -0.042 | [1] 0.214 | defactinib -0.067 | rucaparib -0.123 | [2] -0.017 | encorafenib -0.039 | [3] -0.052

— the supplement of paper PMC10849652
